The list is not random: actives were taken first. Their share in the collection is about 6.6%.
Anthrax LF prot: inhibitors of Bacillus anthracis lethal factor protease. multiplex microsphere protease cleavage assay, LF. inhibition, % at 10 µM. 0.12% of 360,000 active; also: plate controls were buffer without enzyme for full effect and enzyme alone for no effect
FBA Mtb inh: inhibits M. tuberculosis FBA enzyme; 2.3% of 360,000 active; inhibition, % at 1 µM; purified M. tuberculosis FBA, fluorescence read-out; in the data active = inhibition above about 27%;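 also: 0% = vehicle and 100% = reference inhibitor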
BoNT-F LC inh: BoNT F light chain protease inhibition. Multiplex microsphere protease cleavage assay, flow cytometry. inhibition, % at 10 µM. 0.22% of 360,000 active. AID 588497; in the data active = inhibition above about 35%, passing the limit was not always enough; inconclusive = no clear call, values can overlap the other calls; also: plate controls were buffer without enzyme for full effect and enzyme alone for no effect
Bead autofluor: compound fluorescence in toxin protease inhibitor counterscreen. 3.1% of 360,000 active. fluorescence intensity (concentration not given with the values). compound autofluorescence counterscreen, microsphere flow cytometry; stronger effect = higher value; in the data active = fluorescence intensity above about 16000; inconclusive = no clear call, values can overlap the other calls
GDH-TPI inh: counter-screen for M. tuberculosis FBA inhibitors: GDH-TPI coupled enzymes; GDH-TPI coupled enzyme counterscreen, NADH absorbance; inhibition, % at 4.8 µM; 1.2% of 360,000 active; in the data active = inhibition above about 30%;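 also: 0% = DMSO wells and 100% = wells lacking the enzyme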
BoNT A protease: inhibitors of Botulinum neurotoxin A light chain protease; multiplex microsphere protease substrate cleavage, flow cytometry; inhibition, % at 10 µM; 0.17% of 360,000 active; also: plate controls were buffer without enzyme for full effect and enzyme alone for no effect
An asterisk follows results filed as active; ? = inconclusive; · = not tested or not shown; + = active, no number. Rule as the data show it, unless noted: active = inhibition above about 30%; inconclusive = no clear call, values can overlap the other calls; inactive = below that.

SMILES	Anthrax LF prot	FBA Mtb inh	BoNT-F LC inh	Bead autofluor	GDH-TPI inh	BoNT A protease
COc1ccc(CN2CCN(C(=O)CC(C)C)CC2)cc1Br	-4	1	-9	2992	9	-2
Cc1nnc(SCC(=O)NC23CC4CC(CC(C4)C2)C3)s1	0	1	-3	4448	-2	0
COc1cc(Cn2c3ccc(NC(=O)NCc4ccc(F)cc4)cc3c(=O)n2C)ccc1F	3	146*	5	3978	9	0
Cc1ccccc1NS(=O)(=O)c1cccc2nsnc12	-12	0	-29	4103	1	-3
C/C(=C1/SC(N2CC(C)OC(C)C2)=NC1=O)c1ccccc1 (stereo not drawn)	-4	0	-1	19965*	10	-1
Nc1ccc(-n2c(N)c(C(=O)NCc3ccc4c(c3)OCO4)c3nc4ccccc4nc32)cc1	2	7	0	3566	22	8
Cc1ccc(Nc2nnc(SCC(=O)Nc3ccc(S(=O)(=O)N4CCOCC4)cc3)s2)cc1	-3	0	-3	22187*	13	-1
CCc1ccc(/C=C2\SC(=S)N(CCCC(=O)NC3=NCCS3)C2=O)cc1	8	1	1	2869	13	0
O=S(=O)(Nc1ccccn1)c1ccc(Cl)cc1	0	-1	-3	23792*	2	-3
c1ccc(CNC2=NCCCC2)cc1	-2	2	-6	3801	11	0
COC(=O)COc1ccc(S(=O)(=O)Nc2ccccc2SC)cc1	-2	0	-6	23132*	-4	?
Cc1ccccc1S(=O)(=O)NC(=O)C1(C)CCN1C(=O)COc1ccc(Cl)cc1 (stereo not drawn)	-5	0	2	3546	4	0
N#C/C(=C\c1c(Oc2ccccc2Cl)nc2ccccn2c1=O)C(=O)NC1CCS(=O)(=O)C1 (stereo not drawn)	-5	15	-1	3887	3	-1
COC(=O)C(NC(=O)c1ccccc1)=C1C=C(C)OC(C)=C1	4	-3	-1	2868	31*	0
COc1ccc(C(=O)Nc2nc3cc(OC)c(OC)cc3c(=O)[nH]2)cc1	-2	-7	-5	25582*	8	-3
CCCC(=O)Nc1ccc(C(=O)Nc2ccc([N+](=O)[O-])cc2OC)cc1	6	-1	-10	3707	9	-1
CCCn1cnc2cc(NCc3cccc(OC)c3O)ccc21	-1	10	-2	19022*	-4	2
CCN(CC)CCC(C)OC(=O)c1ccc(O)cc1O (stereo not drawn)	-1	3	0	4480	-3	0
Cc1c(Cl)cccc1Nc1nc(N)nc(CSc2ncccn2)n1	-2	4	-1	20532*	5	0
Cc1cc2oc(=O)cc(Cn3ccnc3)c2cc1C	-3	4	-4	16965*	19	-2
Cc1ccc(N2CC(C(=O)NCc3ccc4c(c3)OCO4)CC2=O)cc1C (stereo not drawn)	-3	-1	-2	22630*	10	?
COC(=O)CN(c1ccc2c(c1)OCO2)S(C)(=O)=O	1	-1	-7	24591*	13	-3
O=C(O)c1ccc(/C=N/Nc2nc3ccccc3[nH]2)cc1	-9	2	-6	4241	75*	0
CCc1cccc(C)c1NC(=O)c1cc(=O)[nH]c2ccc(S(=O)(=O)N3CCOCC3)cc12	-5	-1	-13	?	5	1
CCc1nnc2sc(-c3ccc(NC(=O)c4ccco4)cc3)nn12	-1	-3	-3	16661*	28	-2
SMILES	Anthrax LF prot	FBA Mtb inh	BoNT-F LC inh	Bead autofluor	GDH-TPI inh	BoNT A protease
CC1CCN(CCCNC(=O)c2coc3nc4ccccc4nc23)CC1	9	+	10	5057	8	1
O=C(CCn1cnc2ccccc21)N/N=C/C=C/c1ccccc1	2	2	-10	6245	21	1
Cc1nc(N2CCCC2)c2nnn(Cc3ccccc3Cl)c2n1	0	0	5	20754*	4	4
COc1ccc(N2C(=O)NC(NC(=O)c3ccncc3)(C(F)(F)F)C2=O)cc1 (stereo not drawn)	3	2	2	22275*	19	1
CC1CCN(S(=O)(=O)c2ccc(S(=O)(=O)NCC3COCCO3)cc2)CC1 (stereo not drawn)	1	-1	-1	23033*	-9	-2
COc1ccc(CNCc2c(O)c(Cl)cc3c(C)c(C)c(=O)oc23)c(OC)c1	7	+	19	3193	18	1
COC(=O)Nc1ccc2c(c1)N(C(=O)CCCl)c1ccccc1S2	6	0	22	3683	-4	0
Cc1ccc(NC(=S)NNC(=O)c2c([N+](=O)[O-])c(C)nn2C)cc1	-2	2	-4	23365*	13	-1
c1ccc(C(c2nnnn2C2CCCCC2)N2CCc3ccccc3C2)nc1 (stereo not drawn)	-1	69*	6	9787	2	1
Cc1c(CCC(=O)NC2CC2)c(=O)oc2cc(O)ccc12	0	+	0	5523	15	1
Cc1ccc2cc(C(c3nnnn3Cc3ccccc3)N3CCc4ccccc43)c(=O)[nH]c2c1 (stereo not drawn)	0	6	1	11940	-4	1
COc1ccc(/C(C)=N/N=C2/NC(=O)CC(C(=O)O)S2)cc1F (stereo not drawn)	0	-5	6	3616	52*	2
COc1ccc(NS(=O)(=O)c2cccc(C(=O)NCC(c3ccco3)N(C)C)c2)cc1 (stereo not drawn)	0	1	-7	5943	-3	-1
O=C(Nc1ccn(CCCN2CCN(c3ccccn3)CC2)c(=O)n1)OCc1ccccc1	-1	1	-1	3464	-6	0
O=C(O)CCCN1C(=O)c2ccc(Oc3cccc([N+](=O)[O-])c3)cc2C1=O	0	9	-1	2602	4	0
COC(=O)c1cc(-c2ccccc2)n(CCN)c1C	-3	2	-8	3884	-5	0
COc1cccc(/C=N/NC(=O)c2cc3c(OC)c(OC)ccc3[nH]2)c1OC	-3	-3	2	2211	33*	0
O=C(NCCC1=CCCCC1)c1ccc(=O)oc1	-10	-2	-4	?	52*	?
Nc1ccc(C(=O)Nc2nc3ccccc3s2)cc1	3	6	-8	5494	34*	0
O=C1c2ccccc2NC2(CCCC2)N1NS(=O)(=O)c1ccccc1	4	22	-4	3508	8	-1
COC(=O)c1ccccc1NC(=O)N1c2ccccc2CC1C (stereo not drawn)	-3	-2	2	20425*	7	?
CCOC(=O)C1CCN(C(=O)CSc2nc3ncccc3[nH]2)CC1	-2	3	4	5275	12	1
CC12CC3CC(C)(C1)CC(C(=O)Nc1nn[nH]n1)(C3)C2	0	-1	2	19766*	-9	?
COc1cc(CN2C(=O)C(NC(=O)c3ccco3)(C(F)(F)F)C3=C2CC(C)(C)CC3=O)cc(OC)c1 (stereo not drawn)	-5	3	-13	6470	-3	-2
Oc1ccc(CN2CCc3ccccc3C2)c2cccnc12	-3	-3	-12	16689*	20	-2
O=C1CC(c2ccccc2)CC(O)=C1C=NCCN1CCN(C(=O)Nc2ccccc2)CC1 (stereo not drawn)	-2	-2	3	22422*	6	1

Screening results deposited in PubChem BioAssay by several laboratories.
